In ChEMBL document CHEMBL3988442, “University of Dundee, Small-Polar-MMV Screening Library” (2021):
The whole screen tested about 53,000 compounds, of which about 900 (1.7%) showed an effect of 50% or more. Many of the other results were omitted from the sample, so strong results are more common in it than they were.

test system: Mycobacterium tuberculosis; test: Cornell - Phenotypic assay to identify agents that inhibit growth of Mycobacterium tuberculosis; assay type: functional; set-up: scale not given: direction of the effect not stated beside the values; conditions: 10 mM as filed; unlikely as a test dose

Compound	Percent Effect [%]
NC(=O)CN1CCC2(CC1)C[C@@H](O)[C@H](c1ccccc1)NC2=O	-49.18
O=C1CC[C@@H](CN(Cc2ccncc2)Cc2nc(-c3cccs3)no2)N1	-23.52
Cc1cc(NS(=O)(=O)c2cccs2)ccc1-n1cccc1C(=O)O	31.6
c1csc(N2CCCN(c3ncnc4sccc34)CC2)n1	9.712
COc1ccc2c(c1)OCC(Cc1ccc(N)nc1C)C2 (configuration not stated)	38.23
O=C(c1cc(-c2ccn(CC3CC3)n2)n2ccccc12)N1CCOCC1	96.99
O=C(NCc1ccc(Br)cc1F)C1(O)CCSCC1	15.88
O=C(c1cnc(O)cn1)N1C[C@@H]2CC[C@H](C1)N(Cc1ccccc1)C2	9.482
Cc1noc(C(C)C)c1C(=O)NS(=O)(=O)c1ccc(Cl)cc1	78.7
Cl.Cn1cncc1CN1CCc2nc3sccc3c(=O)n2CC1	43.45
CN1CCCC(c2nnc3n2CCN(S(=O)(=O)c2ccccc2Cl)C3)C1 (configuration not stated)	2.1
CN(C)CC1(O)CCN(C(=O)Cc2ccc3c(c2)CCCC3)C1 (configuration not stated)	27.93
NC(=O)CN1CCCC(c2cncc(Nc3ncccn3)n2)C1 (configuration not stated)	28.6
Cc1cnc(-c2nc(NC3CCCC3)ncc2-c2onc(C)c2C)cn1	7.273
Br.O=C(CN(C1=NCCCC1)c1ccccc1)c1ccc2c(c1)OCCO2	22.49
CC1Cc2cc(-c3cncn3CC(=O)NC(C)(C)C)ccc2N1C.Cl (configuration not stated)	-2.378
CNS(=O)(=O)c1ccc(C(=O)NC2CCOc3ccccc32)o1 (configuration not stated)	7.684
COCC(=O)N1CCN(C)CC(Cc2cc(N(C)C)ncn2)C1 (configuration not stated)	14.46
CN(Cc1nnc(C2CC2)n1C)C1CCN(Cc2ccncc2)C1 (configuration not stated)	-21.05
O=C(c1ccno1)N1CCn2cc(CN3CCCCC3)nc2C1	6.548
O=C(NCCc1cccs1)C1(N2CCCCC2)Cc2ccccc2C1	15.22
CCc1ccc(S(=O)(=O)Nc2cc(C(=O)O)c(F)cc2F)s1	1.964
CCc1nc(CN(C)C(=O)c2cc(CN(CC)CC)c(CC)o2)no1	11.36
CC(=O)N1CCC1c1nc(-c2ccc(C)s2)no1 (configuration not stated)	7.935
O=C(NS(=O)(=O)c1cc(Cl)sc1Cl)c1cccc2c1OCCO2	1.673
CN1CCCCCC1C(=O)NCCCn1ncc2ccccc21 (configuration not stated)	28.62

Compound	Percent Effect [%]
Cn1nnnc1SC1CCc2ccccc2NC1=O (configuration not stated)	4.345
CC(CS(C)(=O)=O)N(C)C(=O)NCCCc1ccc(Cl)cc1 (configuration not stated)	12.33
Cc1ncccc1-c1cc2cccnc2n1CCCNC(=O)C1CC1.Cl	15.61
Cc1cc(C(=O)N2C[C@@H]3OCCN(CCN4CCCC4)[C@@H]3C2)c(C)o1.O=C(O)C(F)(F)F	-34.44
CCn1nc(C)cc1C(=O)NCc1cc(N(C)C)nc2ccccc12	34.42
COc1ccc(-c2cc(C3CCCCCN3S(=O)(=O)N(C)C)on2)cc1 (configuration not stated)	15.93
CN(C)C(=O)c1cn2cc(-c3ccccc3Cl)n(CC3CC3)c(=O)c2n1	8.491
Cc1ccc(C(=O)CC(SC2CCCCC2)C(=O)O)cc1 (configuration not stated)	44.78
Cc1cc(CN2C[C@@H]3COC[C@@H](C(=O)N4CCCCO4)[C@@H]3C2)oc1C.O=C(O)C(F)(F)F	19.33
Cc1noc(C)c1CN(Cc1cccs1)C1CCS(=O)(=O)C1 (configuration not stated)	-24.86
O=C(NCc1ccccc1Cn1cncn1)C1CCCC1	0.5526
O=C(c1cnc(O)c(Cl)c1)N1CCCC(c2nccs2)C1 (configuration not stated)	-10.54
Cn1cc(CN2CCOC3(CCCN(c4cccc(F)c4)C3)C2)cn1.O=C(O)C(F)(F)F.O=C(O)C(F)(F)F (configuration not stated)	-3.324
COc1c(C)cc(C(C(=O)O)N(C)Cc2ccn[nH]2)cc1C (configuration not stated)	14.99
O=C(C1CC1)N1CCC2(CCCN2Cc2ccc(F)cc2)CC1.O=C(O)C(F)(F)F	3.548
Cn1cc(CNC2CCCOc3c2ccc2ccccc32)cn1 (configuration not stated)	52.41
COC(=O)CCC(=O)N(Cc1ccc2cc[nH]c2c1)C1CC1	90.28
Cc1ccc2c(c1)C1(CCNCC1)CN2C(=O)CN(C)C.O=C(O)C(F)(F)F.O=C(O)C(F)(F)F	0.8832
COc1ccc(CNC(Cc2ccsc2)c2ccc(C)cn2)c(OC)c1 (configuration not stated)	18.63
CCN(C)S(=O)(=O)N1CCCC(c2nc(-c3ccccc3)c[nH]2)C1 (configuration not stated)	-4.787
CCC(NC(=O)Nc1ccc(OC)c(C)c1)c1ccncc1 (configuration not stated)	89.35
CCC1c2ccc(C)n2CCN1C(=O)Cn1cnc2sc(C)cc2c1=O (configuration not stated)	27.93
CN(C)S(=O)(=O)N1CCOC(c2cccc(-c3cncnc3)n2)C1 (configuration not stated)	50.13
Cc1ccc(C(=O)N2C[C@H]3CCC[C@@]3(COc3ccccn3)C2)nc1.O=C(O)C(F)(F)F.O=C(O)C(F)(F)F	19.03
Cc1cc2c(cc1Cl)C=CC1(CCN(CC(=O)NC3CCCC3)CC1)O2	71.56
COc1ccc(S(=O)(=O)N2CCOC(C)(C(N)=O)C2)cc1 (configuration not stated)	55.81

Compound	Percent Effect [%]
COc1ccc(C2CN(c3cc(C)ncn3)CCN2C(C)=O)cc1 (configuration not stated)	-53.77
COc1ccc(NC(=O)CNc2cccc3c2CCCC3)c(OC)c1	76.54
Cc1nc(C(=O)Nc2cccnc2)c(C(C)C)s1	51.63
O=C(O)C(F)(F)F.O=C(O)C(F)(F)F.c1c(CN2CCCC2)nc2n1CCN(C1CCOCC1)C2	3.362
CC(C)c1nc2oc(C(=O)N3CCOCC3)c(N)c2c2c1CCCC2	5.641
Cn1ccc(CNC(=O)Nc2ccc(S(=O)(=O)C(F)F)cc2)c1	50.21
CC(C)Oc1ccccc1C1CC(=O)Nc2nc(N3CCOCC3)sc21 (configuration not stated)	106.3
O=C(NCc1ccc(OCC2CC2)nc1)C1COc2ccccc2O1 (configuration not stated)	16.73
OCCNc1nc(NCCc2ccccc2)nc2nccnc12	11.82
COCc1nc2c(o1)CN(C(=O)NCc1ccccc1)C2	-49.74
O=S(=O)(NC1CCC2(CC1)OCCO2)c1ccccc1Br	9.266
CN1CCCC(c2ccc(N3CCOCC3)cn2)C1.Cl (configuration not stated)	35.11
Cc1ccc(NC(=O)CS(=O)(=O)NC2CCC(C)CC2)nc1 (configuration not stated)	59.09
CC(C)c1nc(S(=O)(=O)Nc2ccnn2C2CCCC2)c[nH]1	106.1
Cc1cccc(CN2CCC3(CCN(c4ncccn4)C3)C2=O)c1 (configuration not stated)	5.151
COCC(=O)Nc1nccn1Cc1ccc(Br)cc1	26.85
CCc1cn[nH]c1C1CCN(c2cc(C)c3cccc(OC)c3n2)CC1	57.17
CC(C)NC(=O)C(C)NC(=O)N1CCN(c2ccc(Cl)cc2)CC1 (configuration not stated)	-27.07
O=C(NCCc1ccccn1)c1[nH]nc2c1CCCC2	20.26
O=C(NCc1ccco1)[C@H]1C[C@@H]2CCN(c3ncccn3)C[C@H]2O1.O=C(O)C(F)(F)F	33.78
COC(=O)N1CCC(Nc2ccc(C#N)c(Cl)c2)C1 (configuration not stated)	66.83
CCn1c(N)nc2cc(C(=O)N(C)Cc3cc(C(C)(C)C)n[nH]3)cnc21	12.68
COCCNC(=O)Cn1c(-c2ccco2)cc2cccnc21	49.86
Cc1cccc(NC2CCN(C(=O)Nc3cc(F)ccc3F)CC2)n1	0.502
Cc1c(-c2nc3cc(S(=O)(=O)N4CCCC4)ccc3n2C)cnn1C	-4.812
CCn1nnc(NCc2cc(Br)cc(Br)c2OC)n1	31.18

Compound	Percent Effect [%]
O=C(CCc1ccsc1)Nc1cccnc1N1CCCC1	8.029
c1ccc(CN2CCC(Nc3ncnc4c3CCNCC4)C2)cc1 (configuration not stated)	21.59
OCCN1CCN(Cc2cc(Cl)cc3cccnc23)CC1	-20.78
CCOc1cccc2c1OCC(C(=O)NC(C)Cn1cccn1)=C2 (configuration not stated)	7.345
Cc1nn(C)c2nc(-c3ccccn3)nc(NCCCOC(C)C)c12	64.07
CN1CCN(c2cc(N3CCCC3CO)ncn2)Cc2ccccc21 (configuration not stated)	-16.34
CCC/N=c1/c(NC(=O)NCCCOC)c(O)oc2ccccc12	-33.59
Cl.O=C(NCCO)c1sc2ncccc2c1C1CNCCO1 (configuration not stated)	5.786
N#Cc1ncn(CCC(=O)Nc2ccccc2F)n1	26.46
Cc1nc(CCN2CCC(Oc3ccccc3F)CC2)cs1	0.3496
CNC(=O)c1cc2ccccc2n1C	-0.05075
CN(C1CCCCC1)S(=O)(=O)N1CCN(Cc2ccon2)CC1	27.01
O=C(c1cnc2ccc(F)cc2c1NCc1ccccn1)N1CCCC1	5.685
O=C(NC1CC1)C1(Cc2ccccc2-c2ccncc2)CCOCC1	-4.384
COc1ccc(CN2CCn3cc(CN4CCN(C)CC4)nc3C2)cc1.O=C(O)C(F)(F)F.O=C(O)C(F)(F)F.O=C(O)C(F)(F)F	3.435
Cc1cn2nc(N3CCn4c(nnc4C(C)C)C3)sc2n1	-4.534
Br.O=C(CN(C1=NCCCCC1)c1ccc(Cl)cc1)c1ccccc1	14.11
Cc1c(CN(C)c2cc(C3CCCNC3)ncn2)[nH]c2ccccc12 (configuration not stated)	61.5
CNc1cc(CCNC(=O)c2cccnc2)nc(-c2ccncc2)n1	-1.38
COC(=O)Cn1c(C)cc(=O)n2nc(-c3cccs3)nc12	-3.318
COc1ccc(F)cc1CN(CC(N)=O)C(C)C	-0.4736
O=C(O)Cn1nc(-c2ccccc2F)ccc1=O	3.999
CN1CCCc2cc(-c3cncn3CC(=O)NC(C)(C)C)ccc21.Cl	13.27
CC(C)=CCN1CCC2(CC1)CC(=O)N(Cc1cc(F)cc(F)c1)C2	20.01
